In the library only some 21% were active in any assay of this set; here they are far more common.
SARS PLP yeast: blocks SARS-CoV papain-like protease in a yeast assay; Potency, µM (series often up to 32.9 µM), most hits filed as activators; S. cerevisiae expressing SARS-CoV PLpro, growth rescue; actives 0.19% (n = 330,000); calls by dose curve; further: nearly all actives have a fitted effect of over 55% in size
Pf growth 96h: P. falciparum growth inhibition at 96 hour, primary screen for plastid delayed-death inhibitors. P. falciparum luciferase reporter growth, 96 h. Potency, µM (titrated, usually from 28.7 µM), hits mostly inhibitors. actives 6.9% (n = 320,000). AID 504834
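P. falciparum expressing integrated firefly luciferase, in erythrocytes at 2% hematocrit, 0.05% parasitemia, incubated with compounds 96 h at 37 C, 5% CO2. Growth inhibition read as loss of luminescence; two-generation exposure targets delayed-death apicoplast inhibitors.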
NS1 function inh: blocks influenza NS1 protein function; Potency, µM (highest dose often 46.1 µM); actives 0.4% (n = 270,000); calls by dose curve; further: actives are rising curves; nearly all actives have a fitted effect of over 50% in size
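OD600 was taken as the measure of yeast growth restored by compound in an NS1-expressing S. cerevisiae strain. Cells had been washed out of glucose medium and diluted 1:100 into galactose -URA medium, pH 6.0.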
Shiga inhibitor: Shiga toxin inhibition; AID 2315; inhibition, % at 38.7 µM; Vero cells, Shiga toxin protein synthesis inhibition reporter; actives 9.2% (n = 290,000); in the data active means inhibition mostly above about 28%, no sharp cut-off; inactive means mostly below about 43%
CHX counter: counter-screen hit for Shiga toxin inhibitors, cycloheximide; actives 12% (n = 300,000); max response, %; cell reporter, cycloheximide protein synthesis inhibition counterscreen; in the data active means max response mostly above about 13%, no sharp cut-off; inactive means mostly below about 14%; further: read at 38.3 µM for the half of the compounds with a filed dose
Pf growth 48h: inhibits P. falciparum growth in the first generation, 48 h. P. falciparum luciferase growth in erythrocytes, 48 h. Potency, µM (highest dose often 28.7 µM), usual class: inhibitors. actives 5.9% (n = 310,000). AID 504832
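First compound was added to culture medium, then infected red cells at 0.1% parasitemia and 2% hematocrit (final). After incubation at 37 C under 5% CO2, luciferase detection reagent was dispensed and light output recorded.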
Each line names hits and unclear results; the compound was inactive in the other large screens. Unless noted, the call rests on the fitted dose curve; in most records, active means well fitted inhibition curve with a large enough effect; inconclusive means small, poorly fitted or top-dose-only effect, or another doubt; inactive means no such curve, though single readings can be large or run the other way.

Cc1nc2ccccc2c(C)c1CC(=O)N(C)CC(=O)Nc1cccc(F)c1	Pf growth 96h inconclusive, Pf growth 48h inconclusive (no result: NS1 function inh, Shiga inhibitor, CHX counter)
CN(Cc1nccs1)C(=O)c1ccc2nc(Cc3ccccc3F)oc2c1	Pf growth 96h inconclusive
Cc1ccn2cc(-c3cccc(S(=O)(=O)N4CCCCC4)c3)nc2c1	Pf growth 96h inconclusive, CHX counter 20.6
CC(NC(=O)c1ccco1)C12CC3CC(CC(C3)C1)C2 (stereo unspecified)	Pf growth 96h inconclusive, Pf growth 48h inconclusive (no result: NS1 function inh, Shiga inhibitor, CHX counter)
COc1ccc(Cl)cc1S(=O)(=O)N1CCN(C(=O)c2cc(OC)c(OC)c(OC)c2)CC1	Pf growth 96h 12µM, Pf growth 48h inconclusive
CCCC(=O)Nc1ccc(-c2csc(N/N=C\c3ccncc3)n2)cc1	Pf growth 96h inconclusive, CHX counter 31, Pf growth 48h 8.3µM
O=C(Nc1ccncc1)c1cc(S(=O)(=O)N2CCN(c3ccccc3)CC2)ccc1Cl	Pf growth 96h inconclusive, Pf growth 48h 11.7µM (no result: NS1 function inh, Shiga inhibitor, CHX counter)
Cc1nnc(SCc2cccc(CSc3nnc(C)s3)c2)s1	none (no result: Pf growth 96h)
CC(C)(C)c1nnc2sc(SCC(=O)c3cccs3)nn2c1=O	none
CN(C)c1ccc(NC(=O)Cc2ccccc2)c2ccccc12	CHX counter 15
COc1ccc(OCC(=O)NNC(=O)C(=O)Nc2ccccc2)cc1	none (no result: Pf growth 96h, NS1 function inh, Shiga inhibitor, CHX counter, Pf growth 48h)
CC(C)(C)C(=O)Cn1nnc(-c2ccc(C(F)(F)F)cc2)n1	none
CC(=O)Nc1ccc(S(=O)(=O)NCCC(=O)Nc2ccc(C)c(F)c2)cc1	Pf growth 96h inconclusive
CNC(=O)[C@@H]1CCC(=O)N1	none (no result: NS1 function inh, Shiga inhibitor, CHX counter)
COc1ccc(N2CCN(S(=O)(=O)c3ccc(OC)c(C(=O)N4CCOCC4)c3)CC2)cc1	none
O=C(NCCCn1ccnc1)c1ccc2ccccc2c1	Pf growth 96h 12µM
COc1ccc(NC(=S)NC(NC(=O)c2ccccc2Cl)C(Cl)(Cl)Cl)c([N+](=O)[O-])c1 (stereo unspecified)	Pf growth 96h 3.7µM (no result: Pf growth 48h)
O=C(Nc1nc(-c2cccs2)cs1)c1cccc(S(=O)(=O)N2CCCCC2)c1	Pf growth 96h inconclusive, CHX counter 17.6, Pf growth 48h inconclusive
CCc1cccc(NC(=O)C2CCCN2S(=O)(=O)c2ccc3c(c2)n(C)c(=O)c(=O)n3C)c1 (stereo unspecified)	none
CC1=C(C(=O)Nc2ccccc2)C(c2ccncc2)n2nnnc2N1 (stereo unspecified)	Pf growth 96h 0.93µM
CCOC(=O)c1cccc(NC(=O)c2ccc3c(c2)OCO3)c1	Shiga inhibitor 33.3, CHX counter 21.1
CCOC(=O)c1ccc(CC2S/C(=C(\C#N)C(C)=O)NC2=O)cc1 (stereo unspecified)	Pf growth 96h inconclusive (no result: Pf growth 48h)
O=C(CC(=O)NN=C1CCCCCC1)NCc1cccnc1	none (no result: NS1 function inh)
O=C(Nc1ccc2c(c1)OCCO2)c1ccc(Cl)cc1	Pf growth 96h inconclusive, CHX counter 28
Cc1ccccc1-n1nc(-c2cccnc2)cc1C(=O)NN	none (no result: NS1 function inh)
COc1ccc(CCC(=O)OCC(=O)Nc2ccccc2OC(F)F)cc1OC	none
CC1(C)Cc2cccc(OCC(=O)N3CCN(c4ccccc4Cl)CC3)c2O1	Pf growth 96h inconclusive, Pf growth 48h inconclusive (no result: NS1 function inh, Shiga inhibitor, CHX counter)
Cc1c(C(=O)N2CCCC2)oc2ccc(Br)cc12	Shiga inhibitor 42, CHX counter 35
O=C(CNC(=O)c1ccc(Cl)cc1Cl)OCc1ccccc1	none (no result: NS1 function inh, Shiga inhibitor, CHX counter)
COc1ccccc1NS(=O)(=O)c1cccc(C(=O)N2CCCC2)c1	none (no result: Pf growth 96h, NS1 function inh, Shiga inhibitor, CHX counter, Pf growth 48h)
CCCNC(=O)c1noc2c1CCc1ccccc1-2	Shiga inhibitor 64.0, CHX counter 41.7
C=CCNc1nc2c(c(=O)[nH]c(=O)n2C)n1CCOc1ccccc1	none (no result: Shiga inhibitor)
CC1CCN(c2ccccc2NC(=S)NC(=O)c2ccc(-c3cccc([N+](=O)[O-])c3)o2)CC1	Pf growth 96h inconclusive, Pf growth 48h inconclusive
COc1ccc(S(=O)(=O)n2oc(=O)cc2-c2ccccc2)cc1	none (no result: Pf growth 96h)
Cn1cccc1/C=N/N1CCN(c2ccccc2)CC1	Shiga inhibitor 130, CHX counter 41 (no result: NS1 function inh)
CCCn1c(=N)n(CC(O)c2ccc(C)cc2)c2ccccc21 (stereo unspecified)	Pf growth 96h 4.1µM, Pf growth 48h 5.2µM
Cc1ccc(CCN2CC(C(=O)NC(C)C)CC2=O)cc1 (stereo unspecified)	none
CCc1cc(C(=O)N2CCCC(C(=O)c3ccc(C(F)(F)F)cc3)C2)n(C)n1 (stereo unspecified)	none
CC1(C)C(=S)N(Cc2ccccc2)c2ccccc21	none
COC(=O)c1sccc1NC(=S)Nc1cc(C)cc(C)c1	Pf growth 96h 10µM
COc1cnc(-c2ccccn2)nc1Oc1ccc(F)cc1F	Pf growth 96h 10.4µM, CHX counter 32.5, Pf growth 48h 10.4µM (no result: NS1 function inh)
CSc1ncccc1C(=O)OCc1c(F)cccc1Cl	Shiga inhibitor 91, CHX counter 21
CCCCCN1CC(O)=C(c2nc3ccccc3[nH]2)C1=N	CHX counter 35.9 (no result: NS1 function inh)
O=C(Nc1nc2ccc(F)cc2s1)c1ccc(N2CCCC2=O)cc1	none (no result: NS1 function inh, Shiga inhibitor, CHX counter)
Cc1ccc(NC(=O)CSc2nnnn2C2CCCC2)cc1S(=O)(=O)N1CCOCC1	Pf growth 96h 8.3µM, Pf growth 48h inconclusive (no result: NS1 function inh, Shiga inhibitor, CHX counter)
CC(C)(CNc1ccc(S(=O)(=O)C(F)(F)F)cc1[N+](=O)[O-])N1CCOCC1	Pf growth 96h inconclusive, Shiga inhibitor 30.6, CHX counter 35.4, Pf growth 48h inconclusive
O=C(CN1C2=NCCCN2c2ccccc21)c1ccc(Cl)cc1Cl	Pf growth 48h 0.37µM
COc1ccc(C)cc1NC(=O)CCc1c(C)nn(-c2ccc(N3CCCCC3)nn2)c1C	NS1 function inh inconclusive, CHX counter 18
CCc1ccc(O)c(N=Cc2cccc(C)c2O)c1	Pf growth 96h inconclusive, CHX counter 27, Pf growth 48h inconclusive
Clc1ccc(CN2CC[C@H]3C=CCc4cccc(c43)C2)cc1	Pf growth 96h 1.85µM, Pf growth 48h 3.7µM (no result: NS1 function inh, Shiga inhibitor, CHX counter)
Cc1cc(C(=O)COC(=O)c2ccccc2O)c(C)n1CC1CCCO1 (stereo unspecified)	none (no result: NS1 function inh, Shiga inhibitor, CHX counter)
COc1ccc(NC(=S)Nc2cc(-c3ccccc3)[nH]n2)cc1Cl	Pf growth 96h inconclusive, CHX counter 20, Pf growth 48h inconclusive
O=C(CCCc1ccccc1)c1ccc2c(c1)OCCO2	none
COc1ccc(Cl)cc1N1C(=O)CN(Cc2cc(OC)c(OC)c(OC)c2)C1=S	Pf growth 48h 3.3µM
Cc1ccc(-c2nnn(CC(=O)N(c3ccccc3)C(C(=O)NCC3CCCO3)c3cccs3)n2)o1 (stereo unspecified)	Pf growth 96h 10.4µM (no result: NS1 function inh)
O=C(COc1ccccc1Cl)NC(=O)NC1CCCC1	Pf growth 96h inconclusive, CHX counter 26.2 (no result: Pf growth 48h)
COc1cc(OC)cc(C(=O)NCC2CCCN(C(=O)c3oc(C)cc3C)C2)c1 (stereo unspecified)	Pf growth 96h inconclusive
N/C(Cc1cccc2ccccc12)=N\OC(=O)c1ccc2c(c1)OCO2	Pf growth 96h inconclusive, Pf growth 48h inconclusive
CCC(c1nnc(SCc2nc3ccccc3s2)n1Cc1ccccc1)N(C)C (stereo unspecified)	Shiga inhibitor 56, CHX counter 32 (no result: Pf growth 96h, Pf growth 48h)
